These results are taken from PubChem BioAssay (NCI).

Where “and” joins values, the source holds several entries; their conditions need not be identical. Equal values may be shown once. Compounds without any hit were thinned out: in the full panel of roughly 83,000, 20% have a hit.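 Note: values are percent growth. 100 is the growth of untreated cells, values between 100 and 0 indicate rising inhibition; between -100 and 0 indicates cell death.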 Values without a mark were called inactive. Calls of active or inactive are those of the source. The calls were made as follows: active = growth percent below 10; inactive = the rest.

In this assay the test system is MDA-MB-468 breast. The experiment in a line: NCI-60 one-dose screen, 48 h (100 = growth as untreated, 0 = no growth, -100 = all killed). The conditions noted are these: 10 µM unless noted.
Take `COc1ccc2c(c1)C=CC(C#N)N2C(=O)c1ccccc1` (stereo not given): the growth was 13.1%.
`CC(N)C(=O)NNc1n[nH]c(=S)n1N` (stereo not given): the growth was 82%.
Regarding `N#CCc1ccc([N+](=O)[O-])cc1`, the growth is 96.8%.
Regarding `O=C1/C(=C/c2ccc([N+](=O)[O-])cc2)Oc2ccc(O)cc21`, the growth is -63.3% (active).
`c1ccc([P+](c2ccccc2)(c2ccccc2)c2ccc3c4ccc([P+](c5ccccc5)(c5ccccc5)c5ccccc5)c5cccc(c6cccc2c63)c54)cc1`: the growth is -10.9% (active).
In the case of `COc1ccc2c(NCCCCCCCCNc3c4ccccc4nc4cc(OC)ccc34)c3ccccc3nc2c1`, the growth is -100% (active).
As to `N#Cc1cccc(NC(=O)c2cc(-c3ccc(F)cc3F)ccc2O)c1`, the growth was -4.46% (active) and -3.84% (active).
As for `Nc1ccc2c(c1)C(=O)NC2=O`, the growth is 75.4%.
Next, `Cc1ccc2c(c1)c1nc3cc(C)c(C)cc3nc1n2CCN(C)C`: -2.86% (active).
Consider `O=C(O)/C=C/c1ccc2c(c1)CCC2`, for which the growth is 104%.
In the case of `C#CCSc1nnnn1-c1ccc(Br)c(C)c1` it was 67.2%; in that of `Cc1ncc(-c2ccoc2)c(NC2CCCCCC2)n1`, 105%; in that of `CCCOc1ccc(-c2nc(-c3ccc(N)cc3)cs2)cc1`, 110%.
`Cn1cc(-c2nnc(N)nc2-c2c[nH]c3ccc(F)cc23)c2cc(Br)ccc21`: the growth is -33.4% (active).
`c1ccc(CNc2ncnc3scc(-c4cccs4)c23)nc1`: the growth is 12%.
Take `Nc1nc2ccc(CNc3ccc(C(=O)NC(CC(=O)O)C(=O)O)cc3)cc2c(=O)[nH]1` (stereo not given): the growth was 81.6%.
Turning to `CNC(=O)c1cc(Oc2ccc3c(c2)sc2nc(-c4ccc(Cl)c(C(F)(F)F)c4)cn23)ccn1`, the growth is 5.6% (active).
`c1ccc(-c2cn3c(-c4c[nH]c5ccccc45)csc3n2)cc1`: the growth is 3.41% (active).
Next, `C=C(C)[C@@H]1CC[C@]2(COC(=O)c3ccccc3C(=O)O)CC[C@]3(C)[C@H](CC[C@@H]4[C@@]5(C)CCCNC(C)(C)[C@@H]5CC[C@]43C)[C@@H]12`: 52%.
Consider `CCOC(=O)C12CCCC1=CC(=O)CC2` (stereo not given), for which the growth was 110%.
On to `O=C(c1ccc(C(F)(F)F)c(Cl)c1)N(Cc1ccc(Cl)cc1)c1ccc(-c2cc(C(F)(F)F)[nH]n2)c(O)c1`, for which the growth was -11.5% (active).
In the case of `CNc1nc2c(s1)C(c1cccc(F)c1)CC(=O)N2` (stereo not given) it was 98%; in that of `CN(C)CCNc1nc2ccccc2c2c(=O)c3ccccc3sc12`, -23.6% (active).
For `CCCCNc1cc(-c2cn[nH]c2-c2cc(C)cc(OC)c2)nc(-c2cccnc2)n1`, the growth is 78.4%.
In the case of `CCOC(=O)NC(C)C` it was 96.4%.
Next, `CCCCC1(CC)COC(CCC)OC1` (stereo not given): 99.7%.
Next, `COc1ccc(/C=N/NC(=O)c2[nH]c3ccc(Br)cc3c2-c2ccccc2)o1`: 13%.
On to `Cn1c(=O)c2[nH]c(Cc3ccc4c(c3)OCO4)nc2n(C)c1=O`, for which the growth is 106%.
Next, `COc1cc(/C=C/C(=O)c2ccc(NC(=O)CSc3nnc(-c4ccc5nc(-c6ccccc6)[nH]c5c4)o3)cc2)cc(OC)c1OC`: 94.9%; `CC(=O)OC1/C=C\CC/C=C\C1` (stereo not given): 109%.
Turning to `COc1ccc2sc3c(NCCCN(C)C)nc4ccccc4c3c(=O)c2c1`, the growth was 36.2%.
As to `COC1CC(O)C2=C(CC3C(/C(C)=C\CC=C(C)C)CCC3(C)O2)C1=O` (stereo not given), the growth is 109%.
For the compound `C=C(C)Cn1c(SCC(=O)c2cccs2)nc2sc3c(c2c1=O)CCCC3`, the growth was 68.6%.
With `C(=N\OCCc1ccccc1)/c1ccccn1`, the growth is 112% and 107%.
With `CC1(C)OC(=O)C(c2ccsc2)C(=O)O1`, the growth is 114%.
Next, `Oc1ccc(Cc2ccc(O)c(C3CC(c4ccc(Cl)cc4)=NN3)c2)cc1C1CC(c2ccc(Cl)cc2)=NN1` (stereo not given): 23.3%; `Nc1nnc(C(=O)c2cnc3n(c2=O)CCCCC3)s1`: 90.4%; `CC(C)=CCc1cc(O)c(O)c2oc3cc(O)cc(O)c3c(=O)c12`: 123%.
In the case of `CC[N+](CC)=c1ccc2nc3c(cc(N)c4ccccc43)oc-2c1` it was -5.04% (active).
In the case of `COc1ccc(-c2nn(C(=O)NCCN(C)C)cc2-c2ccncc2)cc1Cl`, the growth is 4.11% (active).
